The test system of assay [1] is Zika virus NS2B-NS3 protease (linked construct). Description: Primary screen NINDS Rhodamine qHTS for Zika virus inhibitors (AID 1347160). Also: nearly all actives have a fitted effect of over 55% in size. In short, it runs like this: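 Rhodamine110-peptide cleavage (1.5 µM substrate) by 25 nM linked NS2B-NS3 enzyme at pH 8.0 (Tris, Tween 20), after 15 min RT preincubation with compounds; 15-min fluorescence change normalized to controls and Hill-fitted.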
On the technique in general: qHTS replaces the single test concentration by a dilution series.

Assay [2] has as its system Zika virus NS2B-NS3 protease (unlinked complex). Description: Primary screen GU Rhodamine qHTS for Zika virus inhibitors: Unlinked NS2B-NS3 protease assay (AID 1347159). Also: nearly all actives have a fitted effect of over 60% in size. Also: potency is read from the fitted curve at half-maximal effect. In short, it runs like this:
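Percent inhibition came from the 15-min rise in Rhodamine110 fluorescence (1.5 microM substrate, ~15% conversion), normalized to no-inhibitor and no-enzyme wells and Hill-fitted. Unlinked protease, 25 nM, pH 8.0 Tris buffer; compounds up to 114 microM, 15-min preincubation.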

A short description of assay [3]: Confirmatory screen NINDS Rhodamine qHTS for Zika virus inhibitors (AID 1347161). Also: potency is read from the fitted curve at half-maximal effect; nearly all actives have a fitted effect of over 60% in size. In short, it runs like this: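 Percent inhibition, normalized to uninhibited and enzyme-free controls, is fitted to a 4-parameter Hill equation. Fluorescence change comes from a 15-min cleavage of 1.5 microM bis-peptide Rhodamine110 substrate by 25 nM linked NS2B-NS3 at room temperature.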

The nature of assay [4]: Tertiary RLuc qRT-PCR qHTS assay for Zika virus inhibitors (AID 1347169). Also: top concentration of the series differs between compounds; nearly all actives have a fitted effect of over 55% in size. In short, it runs like this: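 Orthogonal cell-based readout: luminescence measured 1-1.5 hrs after adding live-cell Renilla substrate to Vero cells that had been infected with ZIKV-RLuc (MOI 1-2) post-compound, incubated 48-72 hrs at 37 degrees C.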
On the technique in general: Quantitative PCR measures a nucleic acid by following its amplification.

Assay [5] can be described thus: OV-KATE Cancer Cell Toxicity qHTS against the NCATS CANVASS Library (AID 1347345). In short, it runs like this: (§1)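 Quantitative HTS format: an 11-concentration series was applied to 1000 cells/well following a 4-hour attachment. Cultures ran 72 hours before ATP luminescence detection by CellTiter-Glo.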
Assay [6] can be described thus: OV-SAHO Cancer Cell Toxicity qHTS against the NCATS CANVASS Library (AID 1347348). Also: series mostly up to about 38 µM; nearly all actives have a fitted effect of over 55% in size. In short, it runs like this: as §1
Assay [7] is described as follows: SW1088 Cancer Cell Toxicity qHTS against the NCATS CANVASS Library (AID 1347350). Also: series mostly up to about 38 µM; nearly all actives have a fitted effect of over 75% in size. In outline: as §1
A short description of assay [8]: U-118MG Cancer Cell Toxicity qHTS against the NCATS CANVASS Library (AID 1347351). The settings on record: outcome: dose series up to 38.3 µM. In short, it runs like this: as §1
The nature of assay [9]: UWB1.289 Cancer Cell Toxicity qHTS against the NCATS CANVASS Library (AID 1347347). Also: series mostly up to about 38 µM; nearly all actives have a fitted effect of over 60% in size. In outline: as §1
Assay [10] can be described thus: Panc-1005 Cancer Cell Toxicity qHTS against the NCATS CANVASS Library (AID 1347349). Also: series mostly up to about 38 µM; nearly all actives have a fitted effect of over 60% in size. In short, it runs like this: as §1

Records with an inconclusive call do not appear. A call without a number means that no potency is given here. The source made the active and inactive calls. Calls follow the shape of the dose curve; as a rule, active = well fitted curve in the direction sought with a large enough effect; inconclusive = small, poorly fitted or top-dose-only effect, or another doubt; inactive = no such curve, though single readings can be large; an effect the other way counts as inactive or inconclusive. Where a SMILES comes first, the peptide text is derived from it. [ ]: non-standard residue; d: D form. ξ: configuration not given here. ξTyr(βOH) = NC(C(=O)O)C(O)c1ccc(O)cc1

In the case of `COc1ccc(-c2ccn(CC[C@](C)(C(=O)NO)S(C)(=O)=O)c(=O)c2)c(F)c1`, the Potency entry in [1] is “inactive”.

Consider `COC(=O)C1=CO[C@@H](O[C@@H]2O[C@H](CO)[C@@H](O)[C@H](O)[C@H]2O)C2C1CC(O)C2C` (some centres not stated), for which the Potency entry in [2] and in assay [1] was “inactive” throughout.

For the molecule `CC1=C2CC(O)(C(C)(C)O)C(O[C@@H]3O[C@H](CO)[C@@H](O)[C@H](O)[C@H]3O)CC(C)C2CC1=O` (some centres not stated), the Potency result in [1] was “inactive”.

Take `CC(C)C1NC(=O)CNC(=O)C2CCCN2C(=O)C(Cc2c[nH]c3ccccc23)NC(=O)CNC(=O)C(C(O)c2ccc(O)cc2)NC(=O)CNC1=O` (configuration not stated) (cyclo(G[ξTyr(βOH)]GWPGV); configuration not given here): the Potency result in [2] and in assay [1] was “inactive” throughout.

`CC/C=C/C=C/C1(C)OC(CC(CO)OC)=CC1=O` (configuration not stated): the Potency result in [1] is “inactive”.

For the molecule `C=C(C(=O)O)[C@@H]1CC[C@@]2(C)CC[C@@H](O)C(=C)C2C1` (some centres not stated), the Potency entry in [2] and in assay [1] was “inactive” each time.

Turning to `CCC12CCCN3CCc4c(n(c5ccccc45)C(O)C1)C32` (configuration not stated), the Potency result in assay [2] and in [1] was “inactive” each time.

For `CC1OC(OC2C(OC3C(O[C@H]4CC[C@@]5(C)C(CC[C@]6(C)C5C(=O)CC5=C7CC(C)(C)CC(O)[C@]7(C)CC[C@]56C)C4(C)C)OC(C(=O)O)C(O)C3O)OCC(O)C2O)C(O)C(O)C1O` (some centres not stated), the Potency result in assay [1] was “inactive”.

In the case of `OC[C@H]1O[C@@H](OCc2ccccc2)[C@H](O[C@@H]2OC[C@@H](O)[C@H](O)[C@H]2O)[C@@H](O)[C@@H]1O`, the Potency result in assay [2] and in assay [1] was “inactive” throughout.

For the molecule `CCOC(=O)COc1ccc2c(c1)C[C@@H](NC[C@H](O)c1cccc(Cl)c1)CC2`, the Potency result in assay [2] and in [1] was “inactive” each time.

In the case of `CC1=C2CC3C(CCC3(C)O)C(C)(O)CC2OC1=O` (configuration not stated), the Potency entry in assay [2] and in [4] was “inactive” throughout. For the same molecule, the Potency in assay [3] is 44.1 µM (active).

Regarding `COC(=O)C1C(O)CCC2CN3CCc4c([nH]c5ccccc45)C3CC21` (configuration not stated), in [2], the Potency was 12.6 µM (active). Further, the Potency entry in assay [1] was “inactive”.

Regarding `CC(=O)O[C@@H]1CC2C(C)(C)C(=O)C=C[C@]2(C)C2CC[C@]3(C)C(=CC(=O)[C@@H]3c3ccoc3)[C@@]21C` (some centres not stated), the Potency result in assay [2] and in assay [1] was “inactive” in each case.

Consider `C/C=C(\C)C(=O)OC[C@H]1O[C@@H](O[C@H]2[C@@H](O[C@H]3O[C@H](CO)[C@@H](O)[C@H](O)[C@H]3O[C@@H]3O[C@H](CO)[C@@H](O)[C@H](O)[C@H]3O)O[C@H](COC(=O)/C(C)=C/C)[C@@H](O)[C@@H]2O)[C@H](O)[C@@H](O)[C@@H]1O`, for which the Potency result in assay [2] and in assay [1] was “inactive” each time.

In the case of `COc1c2c(c(C)c3c1C(=O)OC3)OC1(C)CC(O)C34OC(OC)(CC(O)C3(C)C1C2)OC4(C)C` (configuration not stated), the Potency result in assay [2] and in [1] was “inactive” each time.

Turning to `COC(O)(CC(C)C)C1Oc2cc(C)[nH]c(=O)c2O1` (configuration not stated), the Potency result in assay [2] and in [1] was “inactive” each time.

In the case of `COC(=O)[C@]1(C)CCC[C@@]2(C)[C@@H]3CC[C@@H]4C[C@@]3(CC[C@@H]21)C[C@H]4C(=O)O`, the Potency result in assay [2] and in [1] was “inactive” in each case.

With `CC(=C\C(C)O)/C=C(\C)C(=O)CC1CC(CC(N)=O)CC(=O)O1` (configuration not stated), the Potency entry in assay [2] and in [1] was “inactive” in each case.

Regarding `O=C(/C=C/C=C/c1ccc2c(c1)OCO2)N1CCCCC1`, the Potency entry in [2], in assay [1] and in [7] was “inactive” each time. Besides, the molecule was classed as inactive in assay [5], in assay [6] and in assay [8].

Consider `CC(=O)O[C@H]1C[C@@]2(C)[C@@H](CC[C@H]3[C@@]4(C)C=CC(=O)[C@@H](C)[C@@H]4[C@H](OC(C)=O)C(=O)[C@@]32C)/C1=C(\CCC=C(C)C)C(=O)O`, for which the Potency entry in assay [2] is “inactive”. Further, the outcome in assay [5], in assay [9], in assay [6], in assay [10] and in [8] was inactive.

Consider `Cc1nnc(-c2sc(NC(=O)[C@H](C(C)C)n3c(=O)[nH]c4ccccc4c3=O)nc2C)o1`, for which the Potency result in assay [2] and in assay [1] was “inactive” each time.

Regarding `CC(C)(O)C(O)C(=O)OCc1ccc(O[C@@H]2O[C@H](CO)[C@@H](O)[C@H](O)[C@H]2O)cc1` (some centres not stated), the Potency result in assay [2] and in assay [1] was “inactive” each time.

`CN1CCN(C(=O)c2cc3cc(Cl)ccc3[nH]2)CC1`: the Potency result in assay [2] and in [1] was “inactive” in each case.

With `CC(=O)c1c(C)cccc1O[C@@H]1O[C@H](CO)[C@@H](O)[C@H](O)[C@H]1O`, the Potency entry in assay [1] was “inactive”.

Values taken from PubChem BioAssay (NCATS).
